PubChem BioAssay (Tox21)
Records with an inconclusive call do not appear. Active and inactive are the calls of the source. Unless noted, the call rests on the fitted dose curve.

Legend:
[1] = Nuclear factor erythroid 2-related factor 2/antioxidant responsive element (Nrf2/ARE) small molecule agonists: qHTS cell viability counter screen in human keratinocytes (AID 1919968; active means well fitted curve in the direction sought with a large enough effect in the repeat runs; an effect the other way counts as inactive or inconclusive; further: nearly all actives have a fitted effect of over 55% in size; further: potency means the concentration at half of the fitted maximal effect)
In short: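 After a 5 h attachment period, ARE-reporter keratinocytes were dosed with compounds in DMSO and then cultured 23 h at 37 C. Cell viability came from CellTiter-Fluor signal read after a further 1 h.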

[2] = Nuclear factor erythroid 2-related factor 2/antioxidant responsive element (Nrf2/ARE) small molecule agonists: luciferase reporter gene qHTS assay in human keratinocytes (AID 1919969); further: nearly all actives have a fitted effect of over 35% in size; further: potency means the concentration at half of the fitted maximal effect
[3] = molecular target: Gonadotropin-releasing hormone receptor (Homo sapiens) (UniProt P30968); assay: Human gonadotropin-releasing hormone receptor (GnRHR) small molecule agonists, calcium flux assay in GnRHR-HEK293 cells (AID 1920063); further: nearly all actives have a fitted effect of over 35% in size
Gonadotropin-releasing hormone receptor (Homo sapiens), sequence (P30968 whole entry, looked up): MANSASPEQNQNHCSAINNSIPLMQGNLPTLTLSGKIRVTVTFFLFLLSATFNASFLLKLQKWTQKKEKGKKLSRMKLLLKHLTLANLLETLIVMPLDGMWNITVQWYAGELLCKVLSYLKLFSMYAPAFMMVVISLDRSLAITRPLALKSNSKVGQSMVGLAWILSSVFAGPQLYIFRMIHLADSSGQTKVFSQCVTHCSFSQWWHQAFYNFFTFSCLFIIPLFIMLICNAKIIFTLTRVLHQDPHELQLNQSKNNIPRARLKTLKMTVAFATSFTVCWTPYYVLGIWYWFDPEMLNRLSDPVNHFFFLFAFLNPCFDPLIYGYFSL
In short: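 We seeded human GnRHR-expressing HEK293 cells for 18 hours, loaded them with calcium dye for an hour at 37 C, added test compounds, and recorded fluorescence intensity kinetically for three minutes.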

[4] = molecular target: KiSS-1 receptor (Homo sapiens) (UniProt Q969F8); assay: Human kisspeptin (KISS1R) small molecule agonists, calcium flux assay in KISS1R-HEK293 cells (AID 1920064; active means well fitted curve in the direction sought with a large enough effect in the repeat runs; an effect the other way counts as inactive or inconclusive)
KiSS-1 receptor (Homo sapiens), sequence (Q969F8 whole entry, looked up): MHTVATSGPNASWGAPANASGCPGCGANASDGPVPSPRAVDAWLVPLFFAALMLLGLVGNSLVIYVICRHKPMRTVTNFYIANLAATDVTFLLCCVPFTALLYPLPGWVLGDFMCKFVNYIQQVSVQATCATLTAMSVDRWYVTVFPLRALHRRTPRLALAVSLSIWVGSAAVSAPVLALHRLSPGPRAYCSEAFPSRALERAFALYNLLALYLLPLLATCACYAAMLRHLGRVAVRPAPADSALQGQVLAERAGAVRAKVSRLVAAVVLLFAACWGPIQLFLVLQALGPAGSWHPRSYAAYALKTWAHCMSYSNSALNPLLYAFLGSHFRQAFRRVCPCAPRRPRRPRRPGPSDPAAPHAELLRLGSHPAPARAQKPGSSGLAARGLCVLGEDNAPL
In short: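 Kinetic calcium assay, 1 s sampling over 3 min at Ex/Em 480/540, in HEK293 cells engineered with human KISS1R; compounds delivered in DMSO after 1 h dye loading.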

[5] = G protein-coupled receptor (GPCR) small molecule agonists, calcium flux assay: HEK293 wild type cell line counter screen (AID 1920065)
In short: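 Calcium-sensitive dye, loaded 1 h at 37 C into cells cultured 18 h, reports compound-evoked calcium release as fluorescence (Ex/Em 480/540), measured over 3 min. Agonist mode; 15-point titrations, triplicate.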

[6] = p53 small molecule agonists, cell-based qHTS assay with human liver microsomes (AID 1963577);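 further: p53 response element beta-lactamase reporter cells with liver microsomes plus NADPH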
In short: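 Metabolically competent format: test substances, human liver microsomes and NADPH (both 0.5 mg/mL final) incubated with p53RE-bla cells 16 h at 37 C. Beta-lactamase reporter signal then quantified by fluorescence.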

[7] = p53 small molecule agonists, cell-based qHTS assay with rat liver microsomes (AID 1963578)
In short: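 Each plate received p53RE-bla cells, then compound, then rat liver microsomes and NADPH (both 0.5 mg/mL final). Plates were held 16 h at 37 C, and beta-lactamase activity was detected with LiveBLAzer over 2 h.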

[8] = p53 small molecule agonists, cell-based qHTS assay with human liver microsomes: qHTS cell viability counter screen (AID 1963579); further: nearly all actives have a fitted effect of over 45% in size; further: potency means the concentration at half of the fitted maximal effect
In short: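 Tox21 library compounds, delivered from DMSO stocks, were tested on p53RE-bla cells together with 0.5 mg/mL human liver microsomes and 0.5 mg/mL NADPH (final) over 16 h at 37 C; CellTiter-Glo luminescence served as the cytotoxicity measure.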

[9] = p53 small molecule agonists, cell-based qHTS assay with rat liver microsomes: qHTS cell viability counter screen (AID 1963580); further: nearly all actives have a fitted effect of over 45% in size; further: potency means the concentration at half of the fitted maximal effect
In short: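 In HCT-116 cells carrying a p53 response element-bla reporter, compounds were metabolically activated in situ by rat liver microsomes with NADPH over 16 h. Cell ATP content then served as the cytotoxicity measure.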

[10] = p53 small molecule agonists, cell-based qHTS assay: qHTS cell viability counter screen (AID 1963581); further: nearly all actives have a fitted effect of over 45% in size; further: potency means the concentration at half of the fitted maximal effect
In short: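 Following 5 h attachment, HCT-116 p53RE-bla cells took up compound for 16 h at 37 C; the reporter was read with B/G FRET substrate (2 h RT), and viability then via CellTiter-Glo ATP luminescence.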

[11] = p53 small molecule agonists, cell-based qHTS assay (AID 1963582; active means well fitted activation curve with a large enough effect in the signal ratio in the repeat runs, not every such curve was filed as active; the % refers to the signal ratio)
In short: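 In this cell-based concentration-response screen, a p53 response element drives beta-lactamase; cells received DMSO-borne compounds after 5 h culture and were incubated a further 16 h before FRET substrate development.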

[12] = molecular target: Muscarinic acetylcholine receptor M1 (Homo sapiens) (UniProt P11229); assay: Cholinergic receptor muscarinic 1 (CHRM1) small molecule antagonists, cell-based qHTS assay (AID 1963588); further: nearly all actives have a fitted effect of over 40% in size
Muscarinic acetylcholine receptor M1 (Homo sapiens), sequence (P11229 whole entry, looked up): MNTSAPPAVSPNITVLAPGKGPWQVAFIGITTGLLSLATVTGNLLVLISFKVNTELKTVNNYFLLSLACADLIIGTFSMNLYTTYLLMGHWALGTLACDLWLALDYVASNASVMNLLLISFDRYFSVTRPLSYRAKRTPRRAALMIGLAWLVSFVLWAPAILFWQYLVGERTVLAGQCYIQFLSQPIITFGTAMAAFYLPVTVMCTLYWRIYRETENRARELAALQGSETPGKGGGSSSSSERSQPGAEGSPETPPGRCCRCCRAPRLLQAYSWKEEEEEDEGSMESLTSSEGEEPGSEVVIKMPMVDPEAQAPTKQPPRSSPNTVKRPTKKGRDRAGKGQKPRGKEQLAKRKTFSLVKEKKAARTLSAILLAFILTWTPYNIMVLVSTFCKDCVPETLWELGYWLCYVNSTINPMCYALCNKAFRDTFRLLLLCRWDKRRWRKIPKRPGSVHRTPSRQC
In short: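 CHRM1-CHO calcium-flux assay, antagonist mode. Cells were seeded 18 h, dye-loaded 1 h at 37 C and given compound for 5 min at RT, then acetylcholine was added at 50nM. FDSS fluorescence was read 3 min; 15 concentrations, three runs.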

[13] = molecular target: Muscarinic acetylcholine receptor M1 (Homo sapiens) (UniProt P11229); assay: Cholinergic receptor muscarinic 1 (CHRM1) small molecule agonists, cell-based qHTS assay (AID 1963589); further: nearly all actives have a fitted effect of over 35% in size
In short: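 Measures agonist-induced intracellular calcium rise. Stable human CHRM1 CHO line, 1 h dye load at 37 C, compounds from DMSO, kinetic fluorescence read.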

[14] = cAMP Responsive Elements (CRE) small molecule agonists, cell-based qHTS assay (AID 1963590)
In short: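 A CRE-responsive beta-lactamase reporter in HEK 293T cells was used. Treatment ran 3 h at 37 C; detection used LiveBLAzer B/G FRET substrate for 2 h at room temperature.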

[15] = cAMP Responsive Elements (CRE) small molecule antagonists, cell-based qHTS assay (AID 1963591; active means well fitted inhibition curve with a large enough effect in the signal ratio in the repeat runs, not every such curve was filed as active; the % refers to the signal ratio)
In short: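 HEK293T cells carrying a CRE-driven beta-lactamase reporter receive compound and NKH477 (0.25 uM final) for 3 h. Fluorescence from LiveBLAzer B/G FRET substrate is read after 2 h at room temperature.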

[16] = molecular target: Beta-2 adrenergic receptor (Homo sapiens) (UniProt P07550); assay: Adrenergic beta2 receptor (ADRB2) small molecule antagonists, cell-based qHTS assay (AID 1963592); further: series mostly up to about 92 µM; nearly all actives have a fitted effect of over 50% in size
Beta-2 adrenergic receptor (Homo sapiens), sequence (P07550 whole entry, looked up): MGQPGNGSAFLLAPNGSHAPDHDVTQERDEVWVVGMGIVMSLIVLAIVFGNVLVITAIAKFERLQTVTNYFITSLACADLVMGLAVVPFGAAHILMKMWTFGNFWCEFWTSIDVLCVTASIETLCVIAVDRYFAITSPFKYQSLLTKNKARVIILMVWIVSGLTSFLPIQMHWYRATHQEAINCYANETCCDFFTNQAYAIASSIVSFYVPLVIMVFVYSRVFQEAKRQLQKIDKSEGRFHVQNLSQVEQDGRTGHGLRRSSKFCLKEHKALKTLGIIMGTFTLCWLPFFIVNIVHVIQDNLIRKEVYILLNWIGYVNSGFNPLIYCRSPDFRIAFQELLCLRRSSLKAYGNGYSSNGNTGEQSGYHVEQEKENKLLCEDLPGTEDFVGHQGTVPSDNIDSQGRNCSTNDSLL
In short: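 Cells (CHO, stable ADRB2 overexpression) incubated 18-20hr at 37C; compounds added from DMSO; agonist mix (1nM isoproterenol, 100uM IBMX, 25uM Ro-20-1724) added; 0.5hr RT; d2-cAMP and anti-cAMP-cryptate added; 1hr RT; 665/615 nm read.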

[17] = molecular target: 5-hydroxytryptamine receptor 2A (Homo sapiens) (UniProt P28223); assay: 5-hydroxytryptamine receptor 2A (HTR2A) small molecule antagonists, cell-based qHTS assay (AID 1963586); further: nearly all actives have a fitted effect of over 45% in size
5-hydroxytryptamine receptor 2A (Homo sapiens), sequence (P28223 whole entry, looked up): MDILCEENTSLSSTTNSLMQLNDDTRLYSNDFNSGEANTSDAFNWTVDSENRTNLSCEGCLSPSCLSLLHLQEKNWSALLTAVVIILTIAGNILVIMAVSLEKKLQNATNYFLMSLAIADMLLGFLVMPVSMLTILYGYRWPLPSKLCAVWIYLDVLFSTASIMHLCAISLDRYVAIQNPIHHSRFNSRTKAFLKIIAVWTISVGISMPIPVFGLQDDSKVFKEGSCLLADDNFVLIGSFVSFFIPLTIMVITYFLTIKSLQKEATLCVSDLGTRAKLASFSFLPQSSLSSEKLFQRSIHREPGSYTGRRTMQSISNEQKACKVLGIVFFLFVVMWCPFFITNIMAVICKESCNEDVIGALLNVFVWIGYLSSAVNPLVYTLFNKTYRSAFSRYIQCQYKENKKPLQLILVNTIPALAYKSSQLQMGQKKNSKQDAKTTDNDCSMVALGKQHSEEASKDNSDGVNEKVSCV
In short: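 Antagonist-mode intracellular calcium assay: DOI (4 nM) added after 5 min compound pre-incubation at room temperature to dye-loaded HTR2A-CHO cells. Fluorescence followed for 3 min, sampled every second.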

[18] = molecular target: 5-hydroxytryptamine receptor 2A (Homo sapiens) (UniProt P28223); assay: 5-hydroxytryptamine receptor 2A (HTR2A) small molecule agonists, cell-based qHTS assay (AID 1963587); further: nearly all actives have a fitted effect of over 30% in size; further: potency means the concentration at half of the fitted maximal effect
In short: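 HTR2A-CHO cells, plated 18 h at 37 C/5% CO2, dye-loaded 1 h at 37 C; compounds in DMSO added by pin tool (agonist mode). Intracellular calcium flux read as kinetic fluorescence on FDSS over 2 min at 1 s intervals.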

[19] = molecular target: D(2) dopamine receptor (Homo sapiens) (UniProt P14416); assay: Dopamine D2 receptor (DRD2) small molecule agonists, cell-based qHTS assay (AID 1963594); further: nearly all actives have a fitted effect of over 35% in size
D(2) dopamine receptor (Homo sapiens), sequence (P14416 whole entry, looked up): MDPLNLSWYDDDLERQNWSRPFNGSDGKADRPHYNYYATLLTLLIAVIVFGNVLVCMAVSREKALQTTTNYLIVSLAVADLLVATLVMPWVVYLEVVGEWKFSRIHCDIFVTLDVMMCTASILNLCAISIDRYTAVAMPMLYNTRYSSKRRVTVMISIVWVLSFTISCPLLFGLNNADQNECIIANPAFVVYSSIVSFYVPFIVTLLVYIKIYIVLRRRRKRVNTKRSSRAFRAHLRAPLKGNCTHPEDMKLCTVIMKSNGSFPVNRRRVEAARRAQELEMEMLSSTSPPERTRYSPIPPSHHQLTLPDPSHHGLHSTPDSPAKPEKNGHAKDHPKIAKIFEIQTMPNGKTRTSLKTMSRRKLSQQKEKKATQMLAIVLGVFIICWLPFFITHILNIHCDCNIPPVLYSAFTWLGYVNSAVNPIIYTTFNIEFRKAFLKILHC
In short: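 HEK293 cells stably expressing DRD2 were cultured 24 h at 37 C, then given Ro20-1724 (0.1 mM final) and compounds for 10 min at room temperature. NKH477 (200nM) was then added for 30 min. cAMP was read by HTRF.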

[20] = molecular target: D(2) dopamine receptor (Homo sapiens) (UniProt P14416); assay: Dopamine D2 receptor (DRD2) small molecule antagonists, cell-based qHTS assay (AID 1963595; active means well fitted inhibition curve with a large enough effect in the signal ratio in the repeat runs, with a control signal flat; the % refers to the signal ratio; further: potency means the concentration at half of the fitted maximal effect)
In short: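 Antagonism was scored as restored cAMP in HEK293-DRD2 cells. These cells were stimulated with 200 nM NKH477 and 12 nM quinpirole for 30 min at room temperature, in the presence of 0.1 mM Ro20-1724.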
On the % scale 0 is the no-effect control and ±100 the full control effect.

CCCN1CCC[C@@H]2Cc3[nH]ncc3C[C@H]21
inactive: Potency [1] | Potency [2] | Potency [3] | Potency [4] | Potency [5] | Potency [6] | Potency [7] | Potency [8] | Potency [9] | Potency [10] | Potency [11] | Potency [12] | Potency [13] | Potency [14] | Potency [15] | Potency [16]

O=c1[nH]oc2c1CCNC2
inactive: Potency [1] | Potency [2] | Potency [3] | Potency [4] | Potency [5] | Potency [6] | Potency [7] | Potency [8] | Potency [9] | Potency [17] | Potency [18] | Potency [12] | Potency [13] | Potency [14] | Potency [19] | Potency [20]

O=C1CN2CCOC2(c2ccccc2Cl)c2cc(Cl)ccc2N1 (centres undefined)
inactive: Potency [1] | Potency [2] | Potency [3] | Potency [4] | Potency [5] | Potency [6] | Potency [7] | Potency [8] | Potency [9] | Potency [11] | Potency [17] | Potency [18] | Potency [12] | Potency [13] | Potency [14] | Potency [15] | Potency [16] | Potency [19] | Potency [20]

N#Cc1sc2c(=O)c3ccccc3c(=O)c=2sc1C#N
inactive: Potency [3] | Potency [4] | Potency [5] | Potency [6] | Potency [7] | Potency [18] | Potency [12] | Potency [13] | Potency [16] | Potency [19] | Potency [20]
active: Potency [1] 6.11 µM | Potency [2] 2.17 µM | Potency [8] 5.13 µM | Potency [9] 16.2 µM | Potency [10] 4.08 µM

CC(=O)OCC1=C(C(=O)O)N2C(=O)[C@@H](N)[C@H]2SC1
inactive: activity change, negative = cytotoxicity [1] 3.02% [at 19 µM] | activity, positive = activation [2] -4.57% [at 19 µM] | activity change [3] -1.33% [at 11.8 µM, stronger effect = higher value] | activation [4] -0.221% [at 15.8 µM] | activation [5] 1.18% [at 11.8 µM] | activation [6] 8.26% [at 13.5 µM] | activation [7] 0.252% [at 13.6 µM] | activity change, negative = cytotoxicity [8] -9.53% [at 13.5 µM] | activity change, negative = cytotoxicity [9] 0.524% [at 13.5 µM] | activation [11] 1.4% [at 13.5 µM] | activity, negative = inhibition [17] 10.6% [at 12.7 µM] | activation [18] 1.54% [at 15.9 µM] | activity, negative = inhibition [12] 7.63% [at 12.6 µM] | activation [13] 0.141% [at 15.8 µM] | activation [14] -2.32% [at 19 µM] | activity change, negative = inhibition [15] -7.18% [at 18.9 µM] | activity change, negative = inhibition [16] -0.292% [at 19 µM] | activation [19] 5.76% [at 19 µM] | activity change, negative = inhibition [20] 7.52% [at 18.9 µM]

CCCCOC(C)=O
inactive: Potency [1] | Potency [2] | Potency [3] | Potency [4] | Potency [5] | Potency [6] | Potency [7] | Potency [8] | Potency [9] | Potency [11] | Potency [17] | Potency [18] | Potency [12] | Potency [13] | Potency [14] | Potency [15] | Potency [16] | Potency [19] | Potency [20]

O=C1NCN(c2ccccc2)C12CCN(CC1COc3ccccc3O1)CC2 (centres undefined)
inactive: Potency [1] | Potency [2] | Potency [3] | Potency [4] | Potency [5] | Potency [6] | Potency [7] | Potency [8] | Potency [9] | Potency [10] | Potency [12] | Potency [19]
active: Potency [18] 0.0425 µM | Potency [20] 0.0376 µM
